# Many of the other results were omitted from the sample, so hits are more common in it than they were.
# KDM5B inhibitor: inhibitors of human KDM5B histone demethylase; Q9UGL1; KDM5B demethylase, FDH-coupled NADH fluorescence (FDH is formaldehyde dehydrogenase); Potency, µM (doses to about 57.7 µM), hits mostly inhibitors; 2.6% of 220,000 active; AID 1347165; active = well fitted inhibition curve with a large enough effect; note: 0% is about no effect; nearly all actives have a fitted effect of over 70% in size
#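 qHTS format, multiple compound concentrations. Buffer 50 mM HEPES pH 7.5/0.01% Tween-20; 200 nM KDM5BΔAP final; 10 min compound preincubation; substrate-mix levels 12.5 µM peptide, 25 µM α-KG, 0.25 mM NAD⁺; 30 min RT; ΔRFU.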
# Active calls of the source: *; i = inactive; [ ] = dose if it differs, or a comment. Potency is the fitted concentration of half-maximal effect.
SMILES,KDM5B inhibitor
COc1cccc(CNC(=O)Cn2c(=O)c(-c3noc(C)n3)c3n(c2=O)CCCCC3)c1,i
O=C(c1ccc(F)cc1)N1CCN(c2nnc3ccccn23)CC1,28µM*
Cc1cc(C)c(NS(=O)(=O)c2c(C)cc(N3C(=O)CCS3(=O)=O)cc2C)c(Cl)c1,i
O=C(NCC1CCCCC1)c1ccncc1,i
CN(C)CCNC(=O)c1ccc2nc(Cc3ccccc3)oc2c1,i
O=C(Nc1ccc(Cl)cc1)c1ccccc1OCC1CCCO1 (configuration not stated),i
CSc1nc2c(c(=O)[nH]1)C(C(=O)Nc1cc(F)cc(F)c1)CC(=O)N2 (configuration not stated),i
CC(=O)c1ccc(NS(=O)(=O)c2ccc3[nH]c4c(c3c2)CCCC4)cc1,i
COc1ncccc1C(=O)N1CCc2c(nc(-c3cccnc3)[nH]c2=O)C1,i
COc1cc(F)ccc1-c1ccc2c(n1)c(=O)ncn2Cc1ccccc1,35µM*
Cc1nc(-c2ccc(Cl)cc2)n(Cc2ccc(F)cc2)c(=O)c1CCO,i
COc1cccc(CN2CCc3nc(C(=O)Nc4cccnc4)oc3CC2)c1,i
CN(C)S(=O)(=O)c1ccc(=O)n(CC(=O)c2c[nH]c3ccccc23)c1,i
Cn1ncc2c(C(=O)NCc3ccc(F)cc3)cc(C(C)(C)C)nc21,45µM*
Cc1ccc(CNC(=O)c2cn(C)c3ccc(S(=O)(=O)N4CCOCC4)cc3c2=O)cc1,i[11.5 µM]
c1cnc(N2CCOCC2)c(OC2CCNC2)n1 (configuration not stated),i
COc1ccc(OC)c(Nc2ncncc2-c2nc(-c3ccccc3)no2)c1,i
CCC(C)NC(=O)Cn1nc(C)c2sc(-c3ccccc3)nc2c1=O (configuration not stated),8.9µM*
COc1ccccc1-c1nc(C(=O)NCc2ccc(F)cc2)n2ccccc12,79µM*
C[C@@]1(O)CCN(c2ncccc2C(=O)c2nccs2)C[C@@H]1O,i
CCN(CC)S(=O)(=O)c1ccc(NS(=O)(=O)c2ccccc2C#N)cc1,i
O=S(=O)(NCc1cn2ccsc2n1)c1ccccc1,i
CC(C)Oc1cccc(-c2n[nH]c3c2CC(=O)N(c2ccccc2)C3)c1,i
c1ccc(-c2nnc3n2CCN(Cc2cn(-c4ccccc4)nn2)CC3)cc1,i
O=c1cc(-c2cccnc2)oc2c(NCc3ccccc3)nccc12,i
SMILES,KDM5B inhibitor
C=C(CC)CN1CCCC12Cc1ccccc1CNC2=O (configuration not stated),i
c1ccc(CN2CCn3c(nnc3-c3cccnc3)C2)cc1,i
Cc1cc(C)cc(C(=O)NCC(C)C)c1,i
COc1ccc(CN2CCCn3nc(C)c(-c4ccccc4C(C)C)c32)cc1O,i
CCOC(=O)N1CCC(Oc2cnc3c(ccn3-c3cncnc3)c2)CC1,i
CCc1nc2nccc(-c3ccc(Br)cc3)n2n1,16µM*
CN1[C@@H](CCC(=O)N2CCc3ccccc32)CNC(=O)[C@@H]2[C@H]1CCN2Cc1cccs1,i
COCCNC(=O)c1cc(-c2ccccc2OC(F)(F)F)cc2ncn(C)c12,i
CCc1cccc(C)c1NC(=O)CN(C)Cc1ccc(C(F)(F)F)cc1,i
O=C(NC1C=CS(=O)(=O)C1)c1ccc2nc(-c3ccc(F)cc3)cn2c1 (configuration not stated),25µM*
Oc1ccc(-c2nc(C3CC3)nc3c2CCN(Cc2cccnc2)CC3)cc1,i
COc1ccc(CNC(=O)c2cc(-c3ccc(C)cc3)nc3n[nH]c(-c4ccc(Br)cc4)c23)cc1,i
CC(=O)Nc1cccc(C(C)NC(=O)Nc2ccc(C(F)(F)F)cc2)c1 (configuration not stated),i
Cc1ccc(C(=O)N(Cc2ccco2)C2CC2)s1,i
COc1cc(NC(=O)N2CC(c3noc(-c4ccccc4)n3)C2)cc(OC)c1OC,i
CCc1ccccc1NC(=O)c1cc2c(s1)CN(C(C)C)C2,7.1µM*
COCCN1CCC(CN(Cc2ccncc2)C(=O)c2ccc(F)c(C)c2)CC1,i
COc1ccc(-c2[nH]nc3c2C(c2cccc(OC)c2)CC(=O)O3)cc1 (configuration not stated),i
O=C(NCCc1cccnc1)c1ccc2ccccc2c1,i
O=C(NCCCN1CCOCC1)c1ccc2c(=O)n(Cc3ccccc3)c(=S)[nH]c2c1,i
Cc1cn2nc(C(=O)NCC3CCCO3)cc2c(=O)[nH]1 (configuration not stated),i
c1ccc(CC2CCN(Cc3nnc4cc(-c5nc(-c6ccccc6)no5)ccn34)CC2)cc1,i
O=C(Nc1ccc(=O)n2c1[C@@H]1C[C@@H](CN(C(=O)Nc3ccc(F)cc3)C1)C2)NC1CCCCC1,20µM*
Cc1ccc(-c2ncc(NC(=O)c3cccs3)cn2)cc1,32µM*
O=C(COC(=O)c1cc2ccccc2[nH]1)NC1CCCCCCC1,i
Cc1cccc(Cn2cccc2CNC(=O)NC23CC4CC(CC(C4)C2)C3)c1,i
